Screens from PubChem.
This is a sample that favours compounds with a hit; in the whole collection about 1.4% have one here.
INS-1E GSIS act: primary screen for activators of insulin secretion dependent on glucose, INS-1E cells, GLuc reporter luminescence | INS-1E GLuc reporter insulin secretion, 2-3 h | activation, % at 16.6 µM | 370,000 tested, 0.61% active;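 active = lowest replicate activation of at least 40%, so every replicate reaches that level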;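 also: 0% = median of neutral control wells and 100% = median of IBMX positive control wells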
AF4-AF9 inh: blocks AF4 peptide binding to human AF9. AlphaScreen, biotin-AF4 peptide binding to FLAG-AF9. P42568. 350,000 tested, 0.47% active. inhibition, % at 10 µM;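 active = every replicate reaching a set inhibition limit, whatever the replicate mean, cut at about 25% in these data; inconclusive = mean inhibition reaches that limit but some replicates miss it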;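 also: 0% = plate neutral control median and 100% = total signal loss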
PGC1a acetyl inh: modulators of PGC1a acetylation | inhibition, % at 15.6 µM | AID 651687 | U2OS PGC1a acetylation, AlphaScreen anti-acetyl-lysine; with virally co-expressed GCN5 acetyltransferase | 350,000 tested, 0.17% active;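 active = every replicate shows inhibition of at least 40%; inconclusive = mean inhibition at least 40% but some replicate below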;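 also: 0% = neutral control wells and 100% = positive control wells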
RAD52 anneal inh: blocks human RAD52 DNA annealing; P43351; recombinant RAD52 DNA annealing, FRET fluorescence; inhibition, % at 18.7 µM; 360,000 tested, 0.46% active; AID 651710;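 active = every replicate showing at least 50% inhibition; inconclusive = mean inhibition at least 50% but not in every replicate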
Target sequence (P43351 whole entry, looked up): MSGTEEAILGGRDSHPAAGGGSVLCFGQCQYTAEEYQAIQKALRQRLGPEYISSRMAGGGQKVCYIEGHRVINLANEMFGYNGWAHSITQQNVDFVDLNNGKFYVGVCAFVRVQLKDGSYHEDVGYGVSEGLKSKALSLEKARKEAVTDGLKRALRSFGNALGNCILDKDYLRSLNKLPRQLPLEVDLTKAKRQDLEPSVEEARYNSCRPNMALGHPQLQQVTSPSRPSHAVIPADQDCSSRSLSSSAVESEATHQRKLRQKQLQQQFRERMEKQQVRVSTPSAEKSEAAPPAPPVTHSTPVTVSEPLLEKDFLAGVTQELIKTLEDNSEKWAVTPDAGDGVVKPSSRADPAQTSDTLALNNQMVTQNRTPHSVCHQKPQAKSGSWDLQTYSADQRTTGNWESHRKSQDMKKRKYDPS
RAD54 inh: inhibitors of human RAD54 branch migration; RAD54 Holliday junction branch migration, FAM/BHQ fluorescence; inhibition, % at 10.4 µM; 360,000 tested, 0.14% active;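 active = mean normalized replicate activity at least 40 and at least half of replicates scoring 40 or more; inconclusive = only one of the two criteria met; inactive = mean below 40 and under half of replicates reaching 40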;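 also: 0% = median of neutral control wells and 100% = median of positive control wells; inhibitors cause a drop in the FAM fluorescence signal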
ERAP1 HTS inh: ERAP1 (human) enzyme inhibition. Q9NZ08. recombinant ERAP1, Leu-AMC fluorescence, 60 min. inhibition, % at 10.7 µM. 340,000 tested, 0.15% active. AID 652197;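 active = mean replicate inhibition of at least 30%, or all replicates individually reaching that 30% level; inactive = mean below 30% and not every replicate reaching it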;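 also: 0% = neutral control wells and 100% = L-leucinethiol positive control wells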
DNA binding: counter-screen for Rad54 inhibitors: DNA binding compounds; shares compounds with RAD54 inh; Acridine orange-DNA displacement, fluorescence polarization, 20 min; AC50, µM (doses to about 35 µM), without a hit: at the top dose activity change, negative = DNA binding; 460 tested, 8% active; AID 651673;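 active = signal drop giving an AC50 within twice the top valid tested concentration of each sample, actives reach about 35 µM in these data; inactive = activity opposite to expected, plus the rest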;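 also: polarization loss reports compound binding to salmon sperm DNA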
An asterisk follows results filed as active; ? = inconclusive; . = no result shown.

SMILES	INS-1E GSIS act	AF4-AF9 inh	PGC1a acetyl inh	RAD52 anneal inh	RAD54 inh	ERAP1 HTS inh	DNA binding
Cc1[nH]ccc2c1[nH]c1cc(=O)ccc12	2.9	0.1	.	41.5	68.4*	-10.3	-12.2%
CCOc1cccc(C(=O)N(Cc2ccco2)C2CCS(=O)(=O)C2)c1 (stereo not drawn)	.	.	-5.7	.	1.3	.	.
CCN(CC)CCNC(=O)c1cc2c(=O)n(C)c3ccccc3c2s1	22.4	2.1	2.2	30.7	61.9*	0.2	-14.5%
CCCNC(=O)N1CCC2(CC1)CN(C(=O)c1cccnc1)[C@H](CO)c1[nH]c3cc(OC)ccc3c12	16.8	-0.2	1.2	.	.	.	.
COCC(=O)Nc1ccc2c(c1)C(=O)N(C)C[C@@H](OC)[C@@H](C)CN(Cc1ccccc1)[C@@H](C)CO2	-3.9	3.7	-11.7	0.6	1.0	0.2	.
Cc1ccc(S(=O)(=O)NCCCNS(=O)(=O)c2ccccc2[N+](=O)[O-])cc1	-6.0	2.3	-41.0	0.6	?	-1.4	-19.8%
Cn1nc(-c2ccccc2)cc1NS(=O)(=O)c1ccc(C#N)cc1	26.5	-3.0	-9.7	-7.3	?	2.8	-8.2%
CCN1CCN(CCCNC(=O)c2cc3c(=O)[nH]c4ccccc4c3s2)CC1	21.6	.	0.0	.	51.9*	.	-16.7%
O=C(C[C@@H]1CC[C@H]2[C@@H](COC[C@H](O)CN2C(=O)c2ccncc2)O1)NC1Cc2ccccc2C1	-7.0	8.0	1.0	0.4	2.8	4.4	.
CO[C@@H]1CN(C)C(=O)c2cc(NS(C)(=O)=O)ccc2OC[C@H](C)N(Cc2ccccn2)C[C@@H]1C	1.0	.	7.7	.	.	.	.
Cc1cc2c(OCC(O)CNC(C)(C)C)cccc2[nH]1 (stereo not drawn)	.	.	5.6	.	-5.3	.	.
Cc1ccc2nc(C)cc(Nc3ccc4c(c3)OCCO4)c2c1	.	.	-38.7	.	59.8*	.	-9.1%
CCOC(=O)c1c(NC(C)=O)sc2c(OCC(O)CNC(C)(C)C)c(Br)ccc12 (stereo not drawn)	44.9*	.	-36.0	.	?	.	-12.0%
CCCC#Cc1cnc2c(c1)C(=O)N([C@H](C)CO)C[C@H](C)[C@H](CN(C)C(=O)CN1CCOCC1)O2	4.1	.	4.7	.	.	.	.
C/C=C/c1ccc([C@H]2[C@H](CO)N(S(=O)(=O)Cc3ccccc3)C23CN(C(=O)C2CC2)C3)cc1	-22.7	.	.	.	.	.	.
N[C@H]1CC[C@H](CCn2cc(C3CC3)nn2)O[C@@H]1CO	8.4	-9.0	.	-18.7	.	3.0	.
Cc1ccn2c(Nc3ccccc3C)c(-c3ccccn3)nc2c1	-13.1	.	5.1	27.7	1.3	6.9	.
CCN(CC)CC(=O)Nc1cccc2c1C(=O)c1ccccc1C2=O	16.7	.	.	.	70.4*	.	2.0%
CCOC(=O)N1CCN(S(=O)(=O)c2ccc(C(=O)Nc3sc4c(c3C(=O)OC)CCN(C)C4)cc2)CC1	-31.3	1.6	.	-76.5	?	-3.4	-6.7%
COC(=O)CSc1nnc(CNS(=O)(=O)c2ccc(C)cc2)n1C	-0.2	.	-5.1	.	-11.4	.	.
CCOc1ccc2c(c1)C(=O)c1cc(OCC(=O)O)ccc1-2	-4.8	-10.3	24.3	-12.1	3.3	2.1	.
Cc1cc(Nc2ccc3c(c2)OCCO3)c2cccc(C)c2n1	36.9	.	1.2	.	64.5*	.	9.4%
CCOC(=O)C1(Cc2cccc(Cl)c2)CCCN(C(=O)c2cn[nH]c2)C1 (stereo not drawn)	4.7	-1.4	-11.0	-1.6	-5.2	-1.2	.
CC(C)N1CCc2c(sc(NC(=O)c3ccc(C(=O)c4ccccc4)cc3)c2C(N)=O)C1	-10.7	14.8	.	-66.4	50.5*	-3.4	-8.6%
COC(=O)c1c(NC(=O)c2ccco2)sc2c1CCN(C(C)C)C2	-11.5	-0.1	.	30.5	61.8*	3.6	-8.7%
SMILES	INS-1E GSIS act	AF4-AF9 inh	PGC1a acetyl inh	RAD52 anneal inh	RAD54 inh	ERAP1 HTS inh	DNA binding
C[C@@H]1CN([C@H](C)CO)C(=O)Cc2cc(NS(=O)(=O)c3ccccc3)ccc2O[C@@H]1CN(C)C(=O)Nc1ccc2c(c1)OCO2	-7.2	.	-2.2	.	.	.	.
Cc1ccnc(SCC(=O)Nc2sc3c(c2C#N)CCC(C(C)(C)C)C3)n1 (stereo not drawn)	.	.	-8.5	.	?	.	-11.9%
COc1cccc2sc3ccc(NCCC4CCCN4C)cc3c(=O)c12 (stereo not drawn)	.	8.4	.	12.8	61.0*	2.7	-11.5%
c1ccc(-c2nc(NCCCn3ccnc3)c3oc4ccccc4c3n2)cc1	-61.1	21.4	-24.4	49.6	?	-12.3	-15.2%
COc1ccc2c3c(n(C)c2c1)[C@@H](CO)N(C(=O)CN(C)C)CC31CN(C(=O)C2CCC2)C1	12.5	0.8	1.7	.	.	.	.
COc1ccc2c3c(n(C)c2c1)[C@H](CO)N(C(=O)Nc1ccc(F)cc1)CC31CN(C(=O)NC(C)C)C1	-23.9	.	.	.	.	.	.
COc1ccc(C2=Nn3c(nnc3-c3ccccc3)SC2)cc1OC	10.7	.	3.8	4.0	-6.4	0.6	.
CCCCN(CC)CCNC(=O)c1cc2c(=O)[nH]c3ccc(C)cc3c2s1	-15.1	5.1	-21.6	21.6	?	-1.7	-20.0%
CCOC(=O)c1cnn(-c2nc(-c3ccccc3)cs2)c1C(F)(F)F	-24.6	.	-0.1	.	.	.	.
Cc1ccc2c(c1)C1CN(C)CCC1N2C(=O)COc1ccc(N(C)S(=O)(=O)c2cccs2)cc1 (stereo not drawn)	-53.5	17.2	8.1	-4.5	.	.	.
O=C(Nc1ccc2c(c1)[C@H]1C[C@H](CC(=O)N3CCOCC3)O[C@H](CO)[C@H]1O2)c1cccnc1	17.9	-2.1	0.2	-17.4	0.8	-0.5	.
COc1cc2sc3cc(NCC[C@@H]4CCCN4C)ccc3c(=O)c2cc1OC	3.1	5.8	2.8	3.1	75.5*	-15.2	-22.5%
C=CCOC(=O)[C@@H]1[C@H]2C(=O)O[C@H](c3ccccc3)[C@H](c3ccccc3)N2[C@H](c2ccc(OCCOC(=O)[C@H]3C[C@H]4C(=O)N5CCC[C@H]5C(=O)N4[C@H]3c3ccc(O)cc3)cc2)[C@@]12C(=O)Nc1ccccc12	.	-2.6	2.9	18.1	-2.5	1.2	.
CN(C)CCCNc1nc2cc(-c3ccc(C(=O)N4CCN(C)CC4)cc3)sc2c(=O)n1C	-5.1	1.7	4.0	74.9*	?	-1.7	-15.9%
CCOC(=O)N1CCN(CCC(=O)Nc2ccc(OC)cc2OC)CC1	8.1	-3.7	5.2	-7.0	-2.0	-1.4	.
CC1CCN(CCCNC(=O)c2cc3c(Cl)nc4ccccc4c3s2)CC1	13.6	7.3	-16.9	49.7	89.4*	2.7	-20.2%
CN1CCc2[nH]c3ccc(C(=O)NN)cc3c2C1	.	.	1.5	.	66.9*	.	2.5%
CCOc1ccc2nc(C)cc(Nc3ccc4c(c3)OCCO4)c2c1	.	.	-7.6	.	58.1*	.	-10.6%
Cc1noc(C)c1S(=O)(=O)Nc1ccc2c(c1)C(=O)N([C@@H](C)CO)C[C@@H](C)[C@@H](CN(C)C(=O)Cc1ccccc1)OCCCC[C@@H](C)O2	-16.2	2.7	26.4	-19.7	1.7	1.0	.
NCCN1CCN(CCN)CC1	.	.	3.3	.	50.1*	.	-11.0%
Cn1c(NCCN2CCCC2)nc2cc(-c3ccsc3)sc2c1=O	0.5	3.0	-6.2	-17.8	58.1*	3.3	-3.3%
CC(C)CC(=O)Nc1nnc(SCC(=O)NC2CCCCC2)s1	21.7	-0.4	.	-15.1	2.4	1.2	.
Cc1ccc(S(=O)(=O)N2CCOCC2)c(C)c1NS(C)(=O)=O	17.9	.	4.5	.	?	.	0.2%
